High-throughput results (PubChem)
GLP-1R inv ag: qHTS of GLP-1 Receptor Inverse Agonists (Inhibition Mode); Potency, µM (top dose mostly 38.3 µM), inactives show top-dose activity change, negative = inhibition, most hits filed as inhibitors; AID 624417, 2012; hit rate 1.6% among 410,000; Glucagon-like peptide 1 receptor (Homo sapiens), P43220; HEK293 GLP-1R CRE-luciferase, luminescence, 24 h; GLP-1R form is constitutively active; further: potency means the concentration at half of the fitted maximal effect; on the % scale 0 is the no-effect control and ±100 the full control effect; nearly all actives have a fitted effect of over 55% in size
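Cells are plated, allowed 12 hours at 37 deg C, then treated with compounds for 24 hr before luciferase detection reagent is added and luminescence is read after 12 min at room temperature. The HEK293 line carries constitutively active GLP-1R with a cAMP-responsive reporter.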
D3 ag: qHTS of D3 Dopamine Receptor Agonist: qHTS; max activation, %; AID 652048, 2013; D(3) dopamine receptor (Homo sapiens), P35462; hit rate 0.58% among 410,000; D3R DiscoveRx beta-arrestin cells, luminescence, 90 min; in the data active means max activation above about 30%; further: 0% is about no effect
Target sequence (P35462 whole entry, looked up): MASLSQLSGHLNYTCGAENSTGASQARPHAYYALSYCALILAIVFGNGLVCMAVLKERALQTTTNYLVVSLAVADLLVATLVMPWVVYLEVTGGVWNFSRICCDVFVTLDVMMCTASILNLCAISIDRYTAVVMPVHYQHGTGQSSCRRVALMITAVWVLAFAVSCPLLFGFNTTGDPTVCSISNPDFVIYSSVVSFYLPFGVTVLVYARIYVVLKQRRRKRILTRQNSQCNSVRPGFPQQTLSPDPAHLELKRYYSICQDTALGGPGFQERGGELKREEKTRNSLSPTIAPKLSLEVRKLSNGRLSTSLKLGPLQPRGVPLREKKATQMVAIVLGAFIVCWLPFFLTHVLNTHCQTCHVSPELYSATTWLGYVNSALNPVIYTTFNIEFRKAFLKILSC
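Cells at 1500/well, incubated overnight, then treated with pinned compounds (dopamine as control) for 90 min at 37 degrees C. DiscoveRx reagent added for 30 - 60 minutes at room temperature; luminescence read.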
GLP1R ag: qHTS of GLP-1 Receptor Agonists. Glucagon-like peptide 1 receptor (Homo sapiens), P43220. HEK293 GLP-1R CRE-luciferase, luminescence, 4-6 h; cells express a hypersensitive GLP-1R form. Potency, µM (top dose mostly 45.6 µM), without a hit: at the highest dose activation, hits mostly activators. hit rate 0.007% among 380,000; further: potency means the concentration at half of the fitted maximal effect; % of control where 0% means no effect
DRD3 antagonist: qHTS of D3 Dopamine Receptor Antagonist: qHTS; D3R cells, DiscoveRx beta-arrestin luminescence, antagonist mode; hits give low values; max response, negative = inhibition, %; D(3) dopamine receptor (Homo sapiens), P35462; hit rate 2.5% among 360,000; AID 652054, 2013; in the data active means max response below about -50%; inconclusive means no clear call, values can overlap the other calls; further: on the % scale 0 is the no-effect control and ±100 the full control effect
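Cells expressing the human receptor were seeded at 1500 cells/well, incubated overnight at 37 degrees C in 5% CO2, then exposed to library compounds with dopamine controls for 90 minutes at 37 degrees C before luminescent detection.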
* = called active by the depositor; ? = inconclusive; / = no result shown; [ ] = another dose, or the depositor's remark. A selection: hits, their analogues and other compounds. The true share with any hit is near 4.3%. Unless noted, the call rests on the fitted dose curve; in most records, active means well fitted curve in the direction sought with a large enough effect; inconclusive means small, poorly fitted or top-dose-only effect, or another doubt; inactive means no such curve, though single readings can be large; an effect the other way counts as inactive or inconclusive.

SMILES	GLP-1R inv ag	D3 ag	GLP1R ag	DRD3 antagonist
O=C1NC[C@H](c2ccccc2)OC(=O)[C@H](Cc2ccc(F)cc2)C/C=C\C[C@H]1CC(=O)N(CCO)Cc1ccccc1	5.62µM*	-2.7	-6.1%	34.9
Clc1cccc(OCCN2CCN(CCOc3cccc(Cl)c3)CC2)c1	?	57.7*	15.8%	-21.3
COc1ccc2[nH]cc(C(O)CN3CCN(c4ccccc4F)CC3)c2c1 (centres undefined)	?	-24.8	1.4%	-63.4*
Cc1nn(C(=O)COc2ccccc2Br)c(C)c1Sc1ccccc1	8.9%	5.9	/	/
CCN1C(=O)[C@H]2[C@@H](c3ccc(C)cc3)N3C(=O)N(c4ccc(C)cc4)C(=O)[C@@]3(Cc3ccccc3)[C@H]2C1=O	?	48.3*	-3.3%	42.6
CCNc1ccc(Br)cc(C(=O)/C=C/c2ccc3c(c2)OCO3)c1=O	23.7%	0.5	3.8%	-10.5
CCCCN(CCCNC(=O)c1ccc2c(c1)NC(=O)CN2C)c1ccccc1	2.82µM*	2.2	-7.7%	-0.3
Cc1ccccc1S(=O)(=O)Cc1ccc(C(=O)NCCN(Cc2ccccc2)C(C)C)o1	?	-20.2	10.6%	?
CN1CCN(C(=O)CCCN2C(=O)/C(=C/c3cccc(Br)c3)SC2=S)CC1	10µM*	-15.0	-5.7%	-21.9
Cc1nc(-[n+]2nc(-c3ccncc3)nn2-c2ccccc2)sc1C	?	-23.0	-4.3%	-101.8*
Cc1csc(=O)n1CCC(=O)OCc1nnc(-c2ccc(Cl)cc2)o1	29.9%	-0.9	10.6%	1.4
COc1ccc(C(=O)NOCc2ccccc2)cc1	3.16µM*	-6.6	-6.8%	5.8
CC(NC(=O)c1ccc2c(c1)sc1nc(-c3ccc(F)cc3)cn12)C12CC3CC(CC(C3)C1)C2 (centres undefined)	15.2%	-19.7	/	/
Cc1ccc(C(C)C)c(OCC(=O)Nc2ccc3c(c2)nc(CCN2CCCCC2)n3C)c1	8.91µM*	-20.8	16.9%	?
COc1ccccc1-c1noc(-c2ccc(N(C)Cc3ccccc3)c([N+](=O)[O-])c2)n1	6.7%	5.4	/	/
CC(=O)N(c1ccc2oc(=O)sc2c1)S(=O)(=O)c1cccs1	0.3%	5.7	-14.2%	-50.9*
CC[C@H]1OC(=O)[C@H](C)[C@@H](O[C@H]2C[C@@](C)(OC)[C@@H](O)[C@H](C)O2)[C@H](C)[C@@H](O[C@@H]2O[C@H](C)C[C@H](N(C)C)[C@H]2O)[C@](C)(O)C[C@@H](C)/C(=N\OCOCCOC)[C@H](C)[C@@H](O)[C@]1(C)O	/	5.4	/	/
COc1ccc(OC)c(NC(=O)CCN2CCN(Cc3ccccc3)CC2)c1	0.0%	-16.7	5.3%	?
O=C(NC(=S)NCc1ccccc1)C1CCCCC1	?	-1.5	1.6%	-53.6*
O=C(Nc1cc(Cl)ccc1Cl)C1CC(=O)N(c2ccc(Br)cc2)C1 (centres undefined)	5.7%	-10.7	10.1%	-54.6*
C=CCN=c1scc(-c2ccco2)n1/N=C/c1ccc(O)c(O)c1O	21.9%	183.9*	18.4%	46.9
C/C(=N\O)c1ccc(OCC(=O)N2CCCCC2)cc1	/	-10.4	6.4%	/
CC(CN1CCCCC1)OC(=O)c1ccc2c(c1)OCO2 (centres undefined)	13.5%	-17.8	-17.5%	-15.4
CNC[C@@H]1CC[C@@H](N)[C@@H](O[C@H]2[C@H](O)[C@@H](O[C@H]3OC[C@](C)(O)[C@H](NC)[C@H]3O)[C@H](N)C[C@@H]2N)O1	/	2.5	22.1%	/
O=C(c1cccs1)N1CCCc2cc(NS(=O)(=O)c3ccc(F)cc3)ccc21	?	0.4	/	/
SMILES	GLP-1R inv ag	D3 ag	GLP1R ag	DRD3 antagonist
CN(C)S(=O)(=O)N(CC(=O)Nc1cccc(F)c1)c1ccccc1	0.0%	7.1	14.3%	-8.2
Cc1ccc(N/N=C(/Sc2nnnn2-c2ccccc2)C(=O)c2ccccc2)cc1	-3.5%	-0.8	2.1%	-17.8
O=C1N[C@H](Cc2ccccc2)COC(=O)[C@H](Cc2ccc(F)cc2)C/C=C\C[C@@H]1CC(=O)N(CCO)Cc1ccccc1	?	-39.5	0.9%	-56.9*
CCCCCOC(=O)CC(C(=O)OCCCCC)N1CCCCC1 (centres undefined)	12.6µM*	2.2	10.1%	-19.4
CCc1ccccc1Nc1nc2ccccc2c2nncn12	42.5%	4.9	/	/
Cc1ccc(NC(=O)CCN2CCC(C)CC2)cc1	-5.1%	-22.3	6.6%	-62.0*
CC1(C(=O)NCc2cccs2)Cc2c(-c3ccc(C(N)=O)cc3)ccnc2O1 (centres undefined)	?	-8.4	-3.1%	-71.4*
CC1Nc2ncnc(N3CCN(c4ccccc4)CC3)c2N(Cc2ccc(Br)cc2)C1=O (centres undefined)	?	-78.9	-5.5%	-156.2*
CCn1c2ccc(C)cc2c2nnc(SCCN3CCOCC3)nc21	89.2%[7.66 µM]	-1.9	0.1%	-23.5
COc1ccc(Cn2c(CNS(=O)(=O)c3ccc4c(c3)CCCC4)nc3cccnc32)cc1	-11.2%	0.6	/	/
Cc1nn(-c2ccccc2)c2[nH]c(=O)c(CNCC3CCCO3)cc12 (centres undefined)	12.2%	-8.2	1.0%	-82.5*
CCOC(=O)[C@]12CCC=C1N(Cc1ccc3c(c1)OCO3)C(=O)[C@H](CC(=O)NCCCCc1ccccc1)C2	?	-9.6	-1.5%	-0.7
Cc1ccc(NC(=O)CCN2CCN(C)CC2)cc1	17.8%	5.2	0.0%	0.4
Cc1noc(NS(=O)(=O)c2ccc(NC(=O)Cc3ccc([N+](=O)[O-])cc3)cc2)c1C	2.8%	0.5	-4.5%	-8.2
Cc1ccc(-n2nnnc2SCC(=O)NC2CCCc3ccccc32)c(C)c1 (centres undefined)	10µM*	-1.6	9.0%	-29.5
COc1ccc(-c2sc(NC(C)=O)nc2-c2ccccc2)cc1	?	-2.2	-3.6%	5.1
N#Cc1nc(Cc2cccc3ccccc23)oc1N1CCCCC1	10µM*	-9.4	12.8%	-27.7
Cc1ccccc1NC(=O)Nc1ccc2nc(N3CCN(C)CC3)cc(C)c2c1	4.5%	-24.7	/	/
Cc1ccccc1Nc1c(-c2ccc(O)cc2)nc2c(C)cccn12	-25.6%	-3.6	/	/
Cc1ccc(-n2nc(C)c3c(C)cc(=O)n(CC(=O)Nc4cc(Cl)ccc4C)c32)cc1	11.4%	-21.9	/	/
O=C1CN(C(=O)c2ccc(Br)o2)C(c2ccccc2)c2cc(Cl)ccc2N1 (centres undefined)	?	11.7	6.3%	3.9
CC(C)(C)n1cnc2cc(NS(=O)(=O)c3ccccc3)ccc21	-9.7%	-3.0	6.2%	9.9
COc1ccc(NC(=O)CN2CCC(C(=O)c3ccc(F)cc3)CC2)c(OC)c1	?	-16.6	22.0%	-73.3*
Cc1nc2ccccc2n1CC(=O)NCc1ccccc1	2.1%	-2.2	-12.7%	-50.2*
O=C(CSc1nn(-c2ccccc2)c(=S)s1)NC1CCS(=O)(=O)C1 (centres undefined)	-12.5%	0.2	-14.5%	-2.2
